Data as given in PubChem BioAssay AID588397 (National Center for Advancing Translational Sciences (NCATS), 2011).
Values joined by “and” are separate entries in the source; they are usually repeats but may differ in a detail not shown here. Identical values can stand only once. About 1,000 (77%) of roughly 1,300 compounds were called active. Not shown: some 7% with an inconclusive outcome. Calls follow the shape of the dose curve; as a rule, active = well fitted inhibition curve with a large enough effect; inconclusive = small, poorly fitted or top-dose-only effect; inactive = no such curve, though single readings can be large or run the other way. The set was probably picked from earlier hits. Some of the results follow.

test: qHTS of small molecules that selectively kill Giardia lamblia: Hit Validation.;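 also: viability measured as ATP content by luminescence so killing lowers signal; trophozoites exposed to compounds for 48 h anaerobically at 37 °C; nearly all actives have a fitted effect of over 65% in size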; settings: Giardia lamblia trophozoite viability, dose-response; series mostly up to 38.3 µM; activity change, negative = killing: at the top concentration
Procedure, shortened: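 Each well holds 100 Giardia trophozoites and compound. After two days (48 hrs) at 37 deg C in anaerobic conditions, ATP is quantified by luminescence.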
% is scaled to controls: 0 for no effect and ±100 for the full control effect; potency is read from the fitted curve at half-maximal effect.

SMILES	Potency	activity change, negative = killing
O=C(Nc1nc(-c2cccs2)cs1)c1ccc([N+](=O)[O-])o1	0.65 µM (active)	–
O=C(CSc1cccc[n+]1[O-])Nc1cc2c(cc1Cl)C(=O)c1ccccc1C2=O	2.9 µM (active)	–
Cc1cc(N/N=C/c2ccc([N+](=O)[O-])o2)nc2ccccc12	1.83 µM (active)	–
O=c1c([N+](=O)[O-])cccn1Cc1cccc(Cl)c1	4.6 µM (active)	–
O=C(N/N=C/c1ccc([N+](=O)[O-])s1)c1cccnc1	2.31 µM (active)	–
CCCC/C=C/C(NC(=O)c1ccc(C(=O)OC)cc1)c1ccccc1 (stereo unspecified)	–	2.61% (inactive)
N#Cc1c(NC(=O)c2ccc([N+](=O)[O-])o2)sc2c1CCC2	0.365 µM (active)	–
O=C(Nc1ccccc1)Nc1ccc(C(=O)N2CCCC2)cc1	5.79 µM (active)	–
CC(=O)O[C@]1(C(C)=O)CCC2C3CCC4=C/C(=N/OCC(=O)O)CC[C@]4(C)C3CC[C@@]21C (stereo partly specified)	–	-25.6% (inactive)
COc1cc(/C=C/c2ccc3cccc(OC)c3n2)c(O)c([N+](=O)[O-])c1	1.63 µM (active)	–
COc1ccc(NS(=O)(=O)c2ccc(S(=O)(=O)N(C)C)cc2)cc1S(N)(=O)=O	–	2.7% (inactive)
O=C(Nc1csc([N+](=O)[O-])c1)Nc1ccccc1Cl	1.63 µM (active)	–
Cc1cc([N+](=O)[O-])nn1Cc1ccc(F)cc1	2.9 µM (active)	–
COc1ccc(NC(C)C(=O)N/N=C/c2ccc([N+](=O)[O-])s2)cc1 (stereo unspecified)	1.63 µM (active)	–
O=C(COc1cccnc1[N+](=O)[O-])Nc1ccc2c(c1)OC(F)(F)O2	5.79 µM (active)	–
CC(C)C(=O)N1CCN(c2ccc(NC(=O)c3ccc([N+](=O)[O-])o3)cc2)CC1	1.03 µM (active)	–
CCOCCOc1nc2c(c(=O)n(C)c(=O)n2C)n1Cc1ccc(C)cc1	–	-13.5% (inactive)
O=C(COc1ccc(Cl)cc1)Nc1ncc([N+](=O)[O-])s1	0.41 µM (active)	–
CC(C)Cn1[nH]c2c3c(ccc2c1=O)C(=O)c1ccccc1C3=O	1.45 µM (active)	–
COc1ccc(-c2coc3cc(O)ccc3c2=O)cc1	1.16 µM (active)	–
Cc1c(C(=O)c2ccc(Cl)cc2[N+](=O)[O-])c2ccccn2c1CCC#N	0.41 µM (active)	–

SMILES	Potency	activity change, negative = killing
O=C(Nc1ccccc1)Nc1ncc([N+](=O)[O-])s1	4.1 µM (active)	–
Cc1cc(O)ccc1N1C(=O)c2cccc3cc([N+](=O)[O-])cc(c23)C1=O	2.9 µM (active)	–
O=C(Nc1cc([N+](=O)[O-])c2[nH]c(=O)c3ccccc3c2c1)C(F)(F)F	1.03 µM (active)	–
O=C(c1ccc([N+](=O)[O-])o1)N1CCN(Cc2ccccc2)CC1	6.5 µM (active)	–
CN(C)CCCn1cnc2c(c1=N)C(c1ccccc1)c1ccc3ccccc3c1O2 (stereo unspecified)	20.5 µM (active)	–
COc1cc(C2Nc3ccccc3C(=O)N2c2ccc3c(c2)OCCO3)ccc1OCC(C)C (stereo unspecified)	3.26 µM (active)	–
C[C@@H]1CC=C[C@H]2[C@H]1C(=O)N(Cc1ccccc1)[C@H]2c1ccc2ccccc2c1/C=C/c1ccccc1	–	0.989% (inactive)
COc1ccc(C(=O)CC(SCC(NC(C)=O)C(=O)O)c2ccc(Cl)cc2)cc1OC (stereo unspecified)	13 µM (active)	–
Cc1cnc(N=Nc2ccccc2)[nH]1	9.18 µM (active)	–
COc1ccc(CC(NC(C)=O)C(=O)NC2CCN(c3ncccc3[N+](=O)[O-])CC2)cc1 (stereo unspecified)	2.05 µM (active)	–
O=C1S/C(=C\c2ccc(O)c([N+](=O)[O-])c2)C(=O)N1Cc1cccc([N+](=O)[O-])c1	0.818 µM (active)	–
CCOC(=O)Cc1csc(NC(=S)NC(=O)c2ccc(C)cc2)n1	7.29 µM (active)	–
COc1cc2nc(N3CCN(C)CC3)nc(NC(C)C)c2cc1OC	0.918 µM (active)	–
CC[C@]1(C(=O)OC)[C@H]2C(=O)N(C)C(=O)[C@H]2[C@H]2CN(C)C(=NC)N21	–	-4.23% (inactive)
CC1CCCN(C(=O)c2ccc([N+](=O)[O-])o2)C1 (stereo unspecified)	5.16 µM (active)	–
O=C(N/N=C/c1ccc([N+](=O)[O-])o1)c1cc2ccccc2o1	0.516 µM (active)	–
COCc1nnc(NC(=O)c2ccc(Cl)cc2[N+](=O)[O-])s1	2.59 µM (active)	–
CCC(=O)N1CCN(c2ccc(Cl)cc2NC(=O)c2ccc([N+](=O)[O-])o2)CC1	1.16 µM (active)	–
COCCn1c(C)cc(/C=C2\NC(=S)N(C)C2=O)c1C	–	-34.6% (inactive)
O=C(Cc1ccccc1)N/N=C/c1ccc([N+](=O)[O-])s1	1.83 µM (active)	–
Cc1oc2cc([N+](=O)[O-])c(O)c([N+](=O)[O-])c2c1C(=O)c1ccc(Br)cc1	2.31 µM (active)	–

SMILES	Potency	activity change, negative = killing
CCOC(=O)c1c(C)oc2c1C(=O)c1ccccc1C2=O	5.16 µM (active)	–
COc1cc2c(cc1OC)-c1c(OC)c(OC)cc3ccnc(c13)C2=O	0.579 µM (active)	–
COc1ccc(/C(O)=C2/C(=O)C(=O)N(CCCN3CCOCC3)C2c2ccc(N(C)C)cc2)cc1 (stereo unspecified)	–	-18.1% (inactive)
Cc1ncc([N+](=O)[O-])n1CCOC(=O)c1cc(Cl)cc(Cl)c1N	0.163 µM (active)	–
COc1ccc2nc(N3CCN(C(=O)c4ccc([N+](=O)[O-])o4)CC3)sc2c1	1.83 µM (active)	–
Cc1cc2ccccn2c1C(=O)c1ccc([N+](=O)[O-])cc1[N+](=O)[O-]	4.6 µM (active)	–
O=C(Nc1ncc([N+](=O)[O-])s1)c1cccs1	460 nM (active) and 729 nM (active)	–
Cc1nc(C)c(C(=O)Nc2ncc([N+](=O)[O-])s2)o1	1.16 µM (active)	–
O=C(COc1cccnc1[N+](=O)[O-])Nc1ccc(F)cc1	5.79 µM (active)	–
Cc1cccc(-n2ncc3c(N4CCCC4)ncnc32)c1	5.16 µM (active)	–
O=[N+]([O-])c1nn(-c2ccc3c(c2)OCCO3)n(O)c1=NC1CCN(Cc2ccccc2)CC1	0.46 µM (active)	–
c1ccc(-c2nc(-c3cnc4ccccc4n3)cs2)cc1	5.79 µM (active)	–
O=[N+]([O-])c1ccc(N=NN(CCO)CCO)cc1	3.26 µM (active)	–
Clc1ccc2c(N/N=C/c3ccc(Br)cc3)ccnc2c1	0.516 µM (active)	–
CC(C)Oc1cc(O)c2c(=O)c(-c3ccc(O)cc3)coc2c1	0.516 µM (active)	–
Cc1cc(C)cc(N=c2c([N+](=O)[O-])nn(-c3ccc4c(c3)OCCO4)n2O)c1	0.729 µM (active)	–
COc1ccc2cc3cc(C(=O)Nc4ccccc4N4CCN(C)CC4)oc3nc2c1	2.05 µM (active)	–
COC(=O)Nc1nc2ccc(Sc3ccccc3)cc2[nH]1	0.23 µM (active)	–
O=C(Nc1ccccc1C(=O)O)c1ccc(NC(=O)C2CC2)cc1	4.1 µM (active)	–
